The values that follow come from PubChem BioAssay (EPA / NIEHS).

Calls of active or inactive are those of the source. How the source made its calls: active means hit-call score of the fitted dose curve at least 0.9, where 1 is the maximum; inactive means score below 0.9.

A short description of one test: ATG_TCF_b_cat_CIS: Attagene CIS-FACTORIAL HepG2 Assay for human T-Cell-Factor with beta-catenin (TCF/b-cat) (AID 2282965). The settings on record: HepG2 TCF/beta-catenin cis-reporter transcription, actives raise or lower the signal. A digest of the protocol:
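Endogenous TCF/LEF activity read as reporter transcript level via RT-PCR and capillary electrophoresis fluorescence in transfected HepG2, 24 h exposure; gain or loss of signal fitted against DMSO controls.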
For the molecule `N#Cc1cc(Br)c(O)c(Br)c1`, the call was inactive.

For `Cc1c(F)c(F)c(COC(=O)C2C(/C=C(\Cl)C(F)(F)F)C2(C)C)c(F)c1F` (stereo unspecified), the outcome was inactive.

Regarding `O=C(O)COc1nc(Cl)c(Cl)cc1Cl`, the molecule was called inactive.

Take `COc1cnc(OC)n2nc(NS(=O)(=O)c3c(OCC(F)F)cccc3C(F)(F)F)nc12`: the molecule was classed as inactive.

Consider `O=C(O)c1nc(Cl)ccc1Cl`, for which the result was inactive.

On to `CCOC(=O)C(Cl)Cc1cc(-n2nc(C)n(C(F)F)c2=O)c(F)cc1Cl` (stereo unspecified), for which the molecule was called inactive.

In the case of `CNC(=O)ON=CC(C)(C)SC`, the molecule was called inactive.

For `CCNc1nc(Cl)nc(NCC)n1`, the call was inactive.

With `N#CC(CCc1ccc(Cl)cc1)(Cn1cncn1)c1ccccc1` (stereo unspecified), the molecule was called inactive.

Take `CCOP(=S)(OCC)SCn1c(=O)oc2cc(Cl)ccc21`: the molecule was called inactive.

Take `CS/C(C)=N/OC(=O)N(C)SN(C)C(=O)O/N=C(\C)SC`: the result was inactive.

Regarding `Fc1ccc(Oc2ccnc3cc(Cl)cc(Cl)c23)cc1`, the outcome was inactive.

For `CCON=C(CC)C1=C(O)CC(c2c(C)cc(C)cc2C)CC1=O` (stereo unspecified), the call was inactive.

In the case of `Cc1ccc(-c2c(Cl)nc(C#N)n2S(=O)(=O)N(C)C)cc1`, the call was inactive.

In the case of `CC(Oc1ccc(Cl)cc1Cl)C(=O)O` (stereo unspecified), the outcome was inactive.

Take `CCOc1cc(Oc2ccc(C(F)(F)F)cc2Cl)ccc1[N+](=O)[O-]`: the call was inactive.

Regarding `CCNc1nc(Cl)nc(NC(C)C)n1`, the molecule was called inactive.

On to `COC(=O)C(C)Oc1ccc(Oc2ccc(Cl)cc2Cl)cc1` (stereo unspecified), for which the molecule was called inactive.

Take `Cc1cc(Cl)ccc1OCC(=O)O`: the molecule was called inactive.

On to `CN(C)C(=S)SSC(=S)N(C)C`, for which the result was inactive.

For the molecule `C#CCOS(=O)OC1CCCCC1Oc1ccc(C(C)(C)C)cc1` (stereo unspecified), the molecule was called inactive.

For the molecule `CC(C)Oc1cc(-n2nc(C(C)(C)C)oc2=O)c(Cl)cc1Cl`, the molecule was called inactive.

Turning to `CC1=C(C(=O)Nc2ccccc2)SCCO1`, the call was inactive.

As to `COP(N)(=O)SC` (stereo unspecified), the molecule was called inactive.

For the molecule `O=C(Nc1ccccc1)Nc1ccnc(Cl)c1`, the molecule was called inactive.

Regarding `CC1COC(Cn2cncn2)(c2ccc(Oc3ccc(Cl)cc3)cc2Cl)O1` (stereo unspecified), the outcome was inactive.

`C=CC1(C)OC(=O)N(c2cc(Cl)cc(Cl)c2)C1=O` (stereo unspecified): the molecule was called inactive.

Another test can be described thus: ATG_TAL_CIS: Attagene CIS-FACTORIAL HepG2 Assay for human TAL Basal Promoter (AID 2282966).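 Further: background control endpoint measuring basal TAL promoter reporter mRNA not a specific factor.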 The settings on record: HepG2 Attagene cis-factorial TAL promoter reporter; actives raise or lower the signal. The method, boiled down: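 Endogenous transcription-factor activity is sensed in HepG2 cells through transfected cis-promoter reporter constructs. After 24 h dosing, reporter transcripts are quantified by RT-PCR and capillary electrophoresis. Gain or loss of signal is fitted relative to DMSO.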
`N#Cc1cc(Br)c(O)c(Br)c1`: the molecule was called inactive.

For the molecule `Cc1c(F)c(F)c(COC(=O)C2C(/C=C(\Cl)C(F)(F)F)C2(C)C)c(F)c1F` (stereo unspecified), the result was inactive.

Regarding `O=C(O)COc1nc(Cl)c(Cl)cc1Cl`, the call was inactive.

For the molecule `COc1cnc(OC)n2nc(NS(=O)(=O)c3c(OCC(F)F)cccc3C(F)(F)F)nc12`, the outcome was inactive.

With `O=C(O)c1nc(Cl)ccc1Cl`, the call was inactive.

Regarding `CCOC(=O)C(Cl)Cc1cc(-n2nc(C)n(C(F)F)c2=O)c(F)cc1Cl` (stereo unspecified), the outcome was inactive.

Take `CNC(=O)ON=CC(C)(C)SC`: the call was inactive.

Regarding `CCNc1nc(Cl)nc(NCC)n1`, the molecule was classed as inactive.

As for `N#CC(CCc1ccc(Cl)cc1)(Cn1cncn1)c1ccccc1` (stereo unspecified), the outcome was inactive.

As to `CCOP(=S)(OCC)SCn1c(=O)oc2cc(Cl)ccc21`, the call was inactive.

On to `CS/C(C)=N/OC(=O)N(C)SN(C)C(=O)O/N=C(\C)SC`, for which the call was inactive.

On to `Fc1ccc(Oc2ccnc3cc(Cl)cc(Cl)c23)cc1`, for which the molecule was classed as inactive.

Regarding `CCON=C(CC)C1=C(O)CC(c2c(C)cc(C)cc2C)CC1=O` (stereo unspecified), the result was inactive.

For the molecule `Cc1ccc(-c2c(Cl)nc(C#N)n2S(=O)(=O)N(C)C)cc1`, the molecule was classed as inactive.

For `CC(Oc1ccc(Cl)cc1Cl)C(=O)O` (stereo unspecified), the molecule was called inactive.

`CCOc1cc(Oc2ccc(C(F)(F)F)cc2Cl)ccc1[N+](=O)[O-]`: the molecule was called inactive.

In the case of `CCNc1nc(Cl)nc(NC(C)C)n1`, the outcome was inactive.

Regarding `COC(=O)C(C)Oc1ccc(Oc2ccc(Cl)cc2Cl)cc1` (stereo unspecified), the molecule was called inactive.

Regarding `Cc1cc(Cl)ccc1OCC(=O)O`, the molecule was called inactive.

For `CN(C)C(=S)SSC(=S)N(C)C`, the outcome was inactive.

For `C#CCOS(=O)OC1CCCCC1Oc1ccc(C(C)(C)C)cc1` (stereo unspecified), the result was inactive.

For the molecule `CC(C)Oc1cc(-n2nc(C(C)(C)C)oc2=O)c(Cl)cc1Cl`, the molecule was called inactive.

As for `CC1=C(C(=O)Nc2ccccc2)SCCO1`, the molecule was classed as inactive.

For the molecule `COP(N)(=O)SC` (stereo unspecified), the molecule was called inactive.

Regarding `O=C(Nc1ccccc1)Nc1ccnc(Cl)c1`, the molecule was called inactive.

For the molecule `CC1COC(Cn2cncn2)(c2ccc(Oc3ccc(Cl)cc3)cc2Cl)O1` (stereo unspecified), the call was inactive.

For `C=CC1(C)OC(=O)N(c2cc(Cl)cc(Cl)c2)C1=O` (stereo unspecified), the call was inactive.

The nature of a further test: ATG_TGFb_CIS: Attagene CIS-FACTORIAL HepG2 Assay for human Transforming Growth Factor (TGF) (AID 2282967). As to conditions: HepG2 Attagene CIS TGFb reporter, mRNA transcription; actives raise or lower the signal. The method, boiled down: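 Liver HepG2 line, cis-factorial reporter panel, 24 h dosing. Quantitation: RT-PCR products labeled with 6-FAM, cut with HpaI, resolved by capillary electrophoresis; DMSO-referenced bidirectional analysis.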
For `N#Cc1cc(Br)c(O)c(Br)c1`, the outcome was inactive.

For the molecule `Cc1c(F)c(F)c(COC(=O)C2C(/C=C(\Cl)C(F)(F)F)C2(C)C)c(F)c1F` (stereo unspecified), the outcome was inactive.

Consider `O=C(O)COc1nc(Cl)c(Cl)cc1Cl`, for which the call was inactive.

As for `COc1cnc(OC)n2nc(NS(=O)(=O)c3c(OCC(F)F)cccc3C(F)(F)F)nc12`, the outcome was inactive.

As to `O=C(O)c1nc(Cl)ccc1Cl`, the molecule was called inactive.

For `CCOC(=O)C(Cl)Cc1cc(-n2nc(C)n(C(F)F)c2=O)c(F)cc1Cl` (stereo unspecified), the molecule was called inactive.

As to `CNC(=O)ON=CC(C)(C)SC`, the result was inactive.

As for `CCNc1nc(Cl)nc(NCC)n1`, the outcome was inactive.

Turning to `N#CC(CCc1ccc(Cl)cc1)(Cn1cncn1)c1ccccc1` (stereo unspecified), the molecule was called inactive.

Regarding `CCOP(=S)(OCC)SCn1c(=O)oc2cc(Cl)ccc21`, the outcome was inactive.

On to `CS/C(C)=N/OC(=O)N(C)SN(C)C(=O)O/N=C(\C)SC`, for which the call was inactive.

`Fc1ccc(Oc2ccnc3cc(Cl)cc(Cl)c23)cc1`: the result was inactive.

Take `CCON=C(CC)C1=C(O)CC(c2c(C)cc(C)cc2C)CC1=O` (stereo unspecified): the result was inactive.

On to `Cc1ccc(-c2c(Cl)nc(C#N)n2S(=O)(=O)N(C)C)cc1`, for which the outcome was inactive.

Turning to `CC(Oc1ccc(Cl)cc1Cl)C(=O)O` (stereo unspecified), the call was inactive.

Turning to `CCOc1cc(Oc2ccc(C(F)(F)F)cc2Cl)ccc1[N+](=O)[O-]`, the molecule was called inactive.

With `CCNc1nc(Cl)nc(NC(C)C)n1`, the molecule was classed as inactive.

As for `COC(=O)C(C)Oc1ccc(Oc2ccc(Cl)cc2Cl)cc1` (stereo unspecified), the molecule was classed as inactive.

With `Cc1cc(Cl)ccc1OCC(=O)O`, the molecule was called inactive.

With `CN(C)C(=S)SSC(=S)N(C)C`, the outcome was inactive.

Turning to `C#CCOS(=O)OC1CCCCC1Oc1ccc(C(C)(C)C)cc1` (stereo unspecified), the molecule was classed as inactive.

Take `CC(C)Oc1cc(-n2nc(C(C)(C)C)oc2=O)c(Cl)cc1Cl`: the molecule was called inactive.

For the molecule `CC1=C(C(=O)Nc2ccccc2)SCCO1`, the result was inactive.

For `COP(N)(=O)SC` (stereo unspecified), the outcome was inactive.

On to `O=C(Nc1ccccc1)Nc1ccnc(Cl)c1`, for which the result was inactive.

Take `CC1COC(Cn2cncn2)(c2ccc(Oc3ccc(Cl)cc3)cc2Cl)O1` (stereo unspecified): the AC50 is 3.17 µM (active).

For the molecule `C=CC1(C)OC(=O)N(c2cc(Cl)cc(Cl)c2)C1=O` (stereo unspecified), the molecule was called inactive.
